Drawing on PubChem BioAssay (NCI), this text covers growth for 40 compounds.

About 83,000 compounds went through this panel and 20% of them were active in at least one assay; those are over-represented in the sample as a whole.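 Compound tested at a single concentration for 48 hours in 96-well plates; a percent growth value below 10 was scored as active.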 Active and inactive are the calls of the source.

This experiment deals with UACC-62 melanoma. The experiment in a line: NCI-60 one-dose screen, 48 h (100 = growth as untreated, 0 = no growth, -100 = all killed). Particulars: 10 µM unless noted. The method, then:
Growth inhibition of the UACC-62 human tumor cell line is measured as a screen for anti-cancer activity. Cells are grown in 96 well plates and exposed to the test compound for 48 hours. Compounds are tested at a single concentration, which is 10^-5 M for most compounds. The reported endpoint is percent growth (GI% or GIPRCNT), where numbers from 0 - 100% represent growth inhibition, and numbers from -100% - 0 represent cell death. For example, a value of 40 represents 60% growth inhibition. A value of 0 means no net growth occurred over the course of the experiment. A value of -40 indicates 40% of cells at the beginning of the experiment died by the end of the experiment. A value of -100 means all cells are dead at the end of the experiment.
NCI-60 Human Tumor Cell Lines Screen was performed using the standard one-dose NCI protocol, which is described in more detail at https://dtp.cancer.gov/discovery_development/nci-60/default.htm.
Compounds with GIPRCNT values below 10 were considered active. Activity score was based on GIPRCNT using the following formula: […]
Score is 0 for GIPRCNT values of 100 or above, 50 for GIPRCNT values of 0, and 100 for GIPRCNT values of -100.
Regarding `C[C@@H]1C(=O)[C@@H]2C[C@@H](O)[C@@H](O)C[C@]2(C)[C@H]2CC[C@@]3(C)C(=C12)CC[C@@H]3[C@@](C)(O)[C@H](O)CCC(C)(C)O`, the growth was 97.8% (inactive).
Consider `CC[C@]12C=CCN3CC[C@@]4(c5cc(NC(=O)CCC(=O)O[C@H]6CC[C@H]7[C@@H]8CC[C@H]9CC(=O)CC[C@]9(C)[C@H]8CC[C@]67C)c(OC)cc5N(C)[C@H]4[C@@](O)(C(=O)OC)[C@@H]1OC(C)=O)[C@@H]32`, for which the growth was 81.2% (inactive).
As for `Clc1ccc2c(NCCCNC3CCCCC3)ccnc2c1`, the figure is 111% (inactive); as for `COc1ccc(-c2cc(-c3nnc(SCC(=O)Nc4ccc(/C(C)=N\O)cc4)n3-c3ccccc3)c3cc(OC)ccc3n2)cc1`, 49% (inactive); as for `COc1cc(/C=N/Nc2nc(-c3ccc(F)cc3)c(C#N)c(N3CCOCC3)n2)ccc1O`, 99% (inactive).
In the case of `CC(=O)[C@@H]1CC[C@]2(C(=O)O)CC[C@]3(C)[C@H](CC[C@@H]4[C@@]5(C)Cc6c([nH]c7ccccc67)C(C)(C)[C@@H]5CC[C@]43C)[C@@H]12`, the growth is 67.9% (inactive).
As for `COc1ccc(-c2cc(-c3nnc(SCC(=O)Nc4ccc(/C(C)=N\O)cc4)o3)c3ccccc3n2)cc1`, the figure is 106% (inactive); as for `COc1ccc2nc(-c3ccc(OC)c(OC)c3)cc(-c3nnc(SCC(=O)Nc4ccc(/C(C)=N\O)cc4)n3-c3ccccc3)c2c1`, 71.1% (inactive); as for `O=C(Nc1nccs1)c1noc2ccccc12`, 88% (inactive).
With `CCOC(=O)C1CCN(S(=O)(=O)/N=C2/NC(=O)NC2=C(Cl)Cl)CC1`, the growth was -30.6% (active).
The same measure for `CN1CCN(S(=O)(=O)O[C@@H]2C(=O)N(c3cc4c5ccccc5ccc4c4ccccc34)[C@H]2c2ccc(F)cn2)CC1`: 86.5% (inactive); for `NC[C@@H]1CCN(c2cc3c(cc2F)c(=O)n(N)c(=O)n3Cc2ccc(-c3ccccc3)cc2)C1`: 94.6% (inactive).
As for `O=CN1N=C(c2ccc(Cl)cc2)CC1c1cccc(Nc2ccnc3cc(C(F)(F)F)ccc23)c1` (stereo not given), the figure is 63.7% (inactive).
As for `CCN1CCC[C@H]1c1cc(O)c2c(c1OC)C[C@H]1C[C@H]3[C@H](N)C(=O)C(C(N)=O)=C(O)[C@@]3(O)C(=O)C1=C2O`, the figure is -19% (active); as for `COc1cc(NC(=O)Nc2cnc(Nc3ccc(N4CCOCC4)cc3)nc2Oc2ccc(C(F)(F)F)cc2)cc(OC)c1`, 105% (inactive); as for `COc1ccc(C(=O)c2cc(OC)c(OC)c(OC)c2)cc1OC(=O)CCl`, 45.2% (inactive).
Consider `OCCNc1nc(NCCO)nc(Nc2ccc(C3=NN(c4cc(Cl)cc(Cl)c4)C(c4ccccc4)C3)cc2)n1` (stereo not given), for which the growth was 20.9% (inactive).
As for `CCCCOc1nc2ccc(C)cc2cc1/C=C/C(=O)/C=C/c1ccc2c(c1)OCO2`, the figure is 75.6% (inactive); as for `Cc1cc(NC(=O)CNc2nc(Oc3ccc(F)cc3)nc(-c3ccc(F)cc3)n2)ccc1Cl`, 97.5% (inactive).
The same measure for `O=C(Nc1ccccc1)NS(=O)(=O)c1c[nH]c(=S)[nH]c1=O`: 99.5% (inactive); for `C#Cc1ccccc1NC(=O)c1sc2nc3c(cc2c1N)CCCCC3`: 95.2% (inactive).
As for `COc1ccc(Cl)c([N+](=O)[O-])c1`, the growth is 97% (inactive).
As for `Nc1c(C(=O)Nc2ccccc2Cl)sc2nc3c(cc12)CN(Cc1ccccc1)CC3`, the figure is 101% (inactive); as for `CCCCn1c(=O)c(/C=C/C(=O)/C=C/c2cc3ccccc3n(CCCC)c2=O)cc2ccccc21`, -43.8% (active); as for `COc1ccccc1N1CCN(CCCOc2ccc(C(=O)/C=C3/C(=O)Nc4ccccc43)cc2)CC1`, 56.1% (inactive).
Take `COc1cc(-c2nn(-c3ccc(Br)cc3)cc2CO)ccc1O`: the growth was 78.9% (inactive).
Regarding `Nn1c(SCC(=O)Nc2ccc(Cl)cc2)nnc1-c1cc(F)c(Cl)cc1Cl`, the growth was 65.8% (inactive).
As for `CCOC(=O)c1c(C)nc2c(c1N)CC(=O)N2CCc1ccccc1`, the figure is 32.1% (inactive); as for `O=c1[nH]nc(-c2ccccc2)c2sc(NC(=S)Nc3ccc(Cl)cc3)nc12`, 92.6% (inactive).
The same measure for `CCOC(=O)c1c(C(F)(F)F)n([O-])c2ccc(Cl)cc2[n+]1=O`: -18.1% (active); for `Cc1nnc(/N=C2\NC(=O)/C(=C/c3ccsc3)S2)s1`: 102% (inactive); for `COc1cc(C(=O)N2CCN(c3ccccc3OC)CC2)c(NC(=O)c2cnccn2)cc1OCc1ccccc1`: 73.3% (inactive).
Turning to `O=C1C(Cl)=C(Nc2ccc3c(c2NC2=C(Cl)C(=O)c4ccccc4C2=O)C(=O)c2ccccc2C3=O)C(=O)c2ccccc21`, the growth is -62.6% (active).
Regarding `CCOC(=O)c1cnn(-c2nc(-c3ccc(F)cc3)c(C#N)c(N3CCOCC3)n2)c1N`, the growth was 90.8% (inactive).
In the case of `O=C1NN(c2ccccc2)C(c2ccc3c(c2)OCO3)N2CCC[C@@H]12` (stereo not given in full), the growth was 92% (inactive).
As for `C/C(=N\NC(=O)c1ccncc1)c1ccc(N)cc1`, the figure is 93.6% (inactive); as for `O=C1C(=O)c2c(nc3ccc(Br)cn23)-c2ccccc21`, -87.6% (active).
The same measure for `O=C1NC(SCc2ccc(F)cc2)=N/C1=C/c1cccc(OCc2ccc(Cl)cc2)c1`: 72% (inactive).
`O=C(O)c1cc(N=Nc2ccc(-c3ccc(N=Nc4c(S(=O)(=O)O)cc5ccc(Nc6ccccc6)cc5c4O)cc3)cc2)ccc1O`: the growth was 93.7% (inactive).
The same measure for `N#CC1(C#N)C2=C(CCCC2)NC(c2c(F)cccc2Cl)C1(C#N)C#N` (stereo not given): 40.8% (inactive).
